# Laboratory results as given in PubChem BioAssay AID1494157 (National Center for Advancing Translational Sciences (NCATS), 2020).
# Records with an inconclusive call do not appear. Active and inactive are the calls of the source. Calls come from the whole dose curve.
# Experiment: Confirmatory qHTS for inhibitors of MERS-S pseudo-typed particle cell entry
# Conditions: MERS-S pseudotyped particle entry, luciferase reporter; series mostly up to 57.1 µM
row,Structure (SMILES),Potency
1,N#CC(c1ccc(Cl)cc1)c1c(Cl)cc(-n2ncc(=O)[nH]c2=O)cc1Cl (stereo unspecified),7.64 µM (active)
2,C=C1c2c(Cl)ccc(O)c2C(O)=C2C(=O)[C@@]3(O)C(O)=C(C(N)=O)C(=O)[C@@H](N(C)C)[C@@H]3[C@@H](O)[C@H]12,19.2 µM (active)
3,CCN1CCN(Cc2ccc(Nc3ncc(F)c(-c4cc(F)c5nc(C)n(C(C)C)c5c4)n3)nc2)CC1,0.482 µM (active)
4,COc1cc2nccc(Oc3ccc(NC(=O)C4(C(=O)Nc5ccc(F)cc5)CC4)cc3)c2cc1OC,12.1 µM (active)
5,C[C@@H](c1nc(-c2ccc(C#N)cc2)cs1)[C@](O)(Cn1cncn1)c1cc(F)ccc1F,5.41 µM (active)
6,COc1cccc2c1C(=O)c1c(O)c3c(c(O)c1C2=O)C[C@@](O)(C(C)=O)C[C@@H]3O[C@H]1C[C@H](N)[C@H](O)[C@H](C)O1,3.83 µM (active)
7,Cc1nnc(C(=O)NC(C)(C)c2nc(C(=O)NCc3ccc(F)cc3)c(O)c(=O)n2C)o1,0.0043 µM (active)
8,CC(C)C[C@H](NC(=O)[C@H](CCc1ccccc1)NC(=O)CN1CCOCC1)C(=O)N[C@@H](Cc1ccccc1)C(=O)N[C@@H](CC(C)C)C(=O)[C@@]1(C)CO1,0.192 µM (active)
9,COc1cccc2c1C(=O)c1c(O)c3c(c(O)c1C2=O)C[C@@](O)(C(=O)CO)C[C@@H]3O[C@H]1C[C@H](N)[C@@H](O)[C@H](C)O1,3.83 µM (active)
10,CCCCc1oc2ccccc2c1C(=O)c1cc(I)c(OCCN(CC)CC)c(I)c1,10.8 µM (active)
11,CC(C)C(=O)Oc1ccc(CO)cc1[C@H](CCN(C(C)C)C(C)C)c1ccccc1,19.2 µM (active)
12,Cc1cn([C@H]2C[C@H](N=[N+]=[N-])[C@@H](CO)O2)c(=O)[nH]c1=O,0.242 µM (active)
13,CN1CCC[C@@H]1CCO[C@](C)(c1ccccc1)c1ccc(Cl)cc1,7.64 µM (active)
14,O=C1CCc2ccc(OCCCCN3CCN(c4cccc(Cl)c4Cl)CC3)cc2N1,12.1 µM (active)
15,O=C(Nc1ccc([N+](=O)[O-])cc1Cl)c1cc(Cl)ccc1O,0.857 µM (active)
16,COC(=O)C[C@](O)(CCCC(C)(C)O)C(=O)O[C@@H]1C(OC)=C[C@]23CCCN2CCc2cc4c(cc2[C@H]13)OCO4,0.607 µM (active)
